Our source for the outcome and AC50 values is PubChem BioAssay (EPA / NIEHS).

Assay [1] has as its target Nuclear respiratory factor 1 (Homo sapiens) (UniProt Q16656). Kind of assay: ATG_NRF1_CIS: Attagene CIS-FACTORIAL HepG2 Assay for human Nuclear Respiratory Factor 1 (NRF1) Orphan Gene (AID 2282987). As to conditions: HepG2 NRF1 cis-element reporter, Attagene multiplex; actives raise or lower the signal. The procedure, abridged: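 Endogenous NRF1-driven reporter transcription measured in transiently transfected human HepG2 liver cells. Readout: reporter mRNA by RT-PCR and capillary electrophoresis with fluorescence detection, 24 h post-dosing. Gain or loss of signal fitted relative to DMSO baseline.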

Assay [2] is described as follows: ATG_NFI_CIS: Attagene CIS-FACTORIAL HepG2 Assay for human Nuclear Factor I (NFI) (AID 2282989). As to conditions: HepG2 cis-regulatory reporter, NFI response element transcription; actives raise or lower the signal. The procedure, abridged:
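After transient transfection of HepG2 with cis-promoter reporter constructs and 24 h dosing, RNA is reverse-transcribed, amplified, 6-FAM end-labelled and HpaI-digested before capillary analysis. Bidirectional curve fitting against DMSO.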

Assay [3] addresses Myc proto-oncogene protein (Homo sapiens) (UniProt P01106). Briefly: ATG_Myc_CIS: Attagene CIS-FACTORIAL HepG2 Assay for human Myelocytomatosis (Myc) Proto-Oncogene Transcription Factor (AID 2282990). As to conditions: HepG2, Attagene cis-reporter transcription factor activity; actives raise or lower the signal. The procedure, abridged: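 Cells of the HepG2 human liver line bear multiple cis-driven reporter transcription units. Reporter mRNA after 24 h exposure is reverse-transcribed, amplified, labelled and resolved by capillary electrophoresis, with gain- or loss-of-signal fitting relative to DMSO.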

Assay [4] can be described thus: ATG_NF_kB_CIS: Attagene CIS-FACTORIAL HepG2 Assay for human Nuclear Factor Kappa B (NF-kB) (AID 2282991). As to conditions: HepG2 Attagene cis-factorial NF-kB reporter mRNA; actives raise or lower the signal. The procedure, abridged:
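Read-out: reporter transcript levels quantified by RT-PCR plus capillary electrophoresis of 6-FAM-labelled, HpaI-cut fragments. Transfected HepG2 cells, 24 h compound exposure, endogenous NF-kB-driven cis element; gain or loss scored versus DMSO.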

Assay [5] in a line: ATG_NRF2_ARE_CIS: Attagene CIS-FACTORIAL HepG2 Assay for human Nuclear Factor Erythroid 2 Related Factor 2 (NFR2) response to Antioxidant Response Elements (ARE) (AID 2282992). As to conditions: HepG2 Attagene ARE/NRF2 reporter, transcription factor activity; actives raise or lower the signal. Summed up: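 Endogenous transcription factor activity in human liver HepG2 cells is tracked via a cis-element-driven reporter within a multiplexed set. mRNA induction is read by RT-PCR and capillary electrophoresis after 24 h, with DMSO as baseline.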

Assay [6] in a line: ATG_Oct_MLP_CIS: Attagene CIS-FACTORIAL HepG2 Assay for human Octamer-Binding Transcription Factor (Oct) (AID 2282993). As to conditions: HepG2 Attagene cis-factorial Oct reporter, mRNA; actives raise or lower the signal. The procedure, abridged: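 Cells of the HepG2 line express promoter-controlled reporter sequences whose mRNA levels, after 24 h treatment, are measured by RT-PCR and capillary electrophoresis. Increases and decreases are scored relative to DMSO.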

In assay [7] the target is human Peroxisome Proliferator-activated Receptor delta (PPARd), PPARD (gene 5467) (UniProt Q03181). Kind of assay: ATG_PPARd_TRANS: Attagene TRANS-FACTORIAL HepG2 Assay for human Peroxisome Proliferator-activated Receptor delta (PPARd) (AID 2283002; active means hit-call score of the fitted dose curve at least 0.9, where 1 is the maximum). The procedure, abridged:
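Cell-based TRANS reporter: HepG2, transient MRTU transfection, 24 h exposure. Readout = reporter mRNA (RT-PCR/CE, 6-FAM). Gain-of-signal fit vs DMSO control.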

The target of assay [8] is Peroxisome proliferator-activated receptor gamma (Homo sapiens) (UniProt P37231). Kind of assay: ATG_PPARg_TRANS: Attagene TRANS-FACTORIAL HepG2 Assay for human Peroxisome Proliferator-activated Receptor-gamma (PPARg) (AID 2283007; active means hit-call score of the fitted dose curve at least 0.9, where 1 is the maximum). Summed up: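 Read-out: reporter mRNA induction, detected by fluorescence after RT-PCR and capillary electrophoresis. Transiently transfected human HepG2 liver cells carrying a chimeric NR-Gal4 construct were dosed for 24 h; activity was fitted upward relative to DMSO.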

Assay [9] addresses Nuclear receptor subfamily 1 group I member 2 (Homo sapiens) (UniProt O75469). Kind of assay: ATG_PXR_TRANS: Attagene TRANS-FACTORIAL HepG2 Assay for human Pregnane X Receptor (PXR) (AID 2283008; active means hit-call score of the fitted dose curve at least 0.9, where 1 is the maximum). The procedure, abridged: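 HepG2 transfected (FuGene 6) with GAL4-UAS reporter units + PXR-Gal4 chimera; dosed 24 h. Total RNA → oligo(dT) RT → PCR → 6-FAM primer extension → HpaI cut → CE. Gain-of-signal vs DMSO.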

In assay [10] the target is human Retinoic Acid Receptor gamma (RARg), RARG (gene 5916) (UniProt P13631). Kind of assay: ATG_RARg_TRANS: Attagene TRANS-FACTORIAL HepG2 Assay for human Retinoic Acid Receptor gamma (RARg) (AID 2283009; active means hit-call score of the fitted dose curve at least 0.9, where 1 is the maximum). The procedure, abridged: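 TRANS format measured activity of exogenous NR-GAL4 fusion (RARg) in transfected HepG2 liver cells after 24 h dosing. Induced reporter RNA was detected by RT-PCR/capillary electrophoresis fluorescence, analysed in the positive direction against DMSO.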

Assay [11] in a line: BSK_3C_TissueFactor: BioMAP Diversity Plus: 3C Assay for Tissue Factor Biomarker Activity (AID 2282997). As to conditions: BioMAP 3C HUVEC, tissue factor biomarker readout; actives raise or lower the signal. The procedure, abridged: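 After a 24 h chemical exposure of primary human umbilical vein endothelial cells, Tissue Factor levels were quantified by ELISA.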
Assay [12] is described as follows: BSK_3C_uPAR: BioMAP Diversity Plus: 3C Assay for Urokinase-type plasminogen activator receptor (uPAR) Biomarker Activity (AID 2282998). As to conditions: BioMAP 3C HUVEC, uPAR biomarker ELISA; actives raise or lower the signal. Summed up: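 Endothelial primary cells of human umbilical vein origin received test chemical; 24 h later uPAR was assayed by ELISA. Fitting was bidirectional, DMSO as negative control.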

Assay [13] in a line: BSK_3C_VCAM1: BioMAP Diversity Plus: 3C Assay for Vascular cell adhesion molecule 1 (VCAM1) Biomarker Activity (AID 2282999). As to conditions: BioMAP 3C HUVEC, VCAM1 ELISA, cytokine-stimulated; actives raise or lower the signal. The procedure, abridged: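 Activity fitted in both directions relative to DMSO, with ELISA measurement of the surface marker on primary HUVEC (3C) at 24 h post-treatment; parallel SRB staining (0.1% SRB, TCA-fixed, 560 nm) flagged overt cytotoxicity.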

Assay [14] can be described thus: BSK_4H_Eotaxin3: BioMAP Diversity Plus: 4H Assay for Eotaxin 3 Biomarker Activity (AID 2283000).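 On outcome: CCL26 protein level quantified by ELISA in parallel with SRB cytotoxicity check.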 As to conditions: primary human endothelial cells (HUVEC); actives raise or lower the signal. The procedure, abridged: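 Chemicals were added to human umbilical vein endothelium cultures, and Eotaxin-3 was quantified by ELISA at 24 h. Values were derived by bidirectional fitting with DMSO serving as negative control and activity baseline.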

Assay [15] addresses human Peroxisome Proliferator-activated Receptor alpha (PPARa), PPARA (gene 5465) (UniProt Q07869). Briefly: ATG_PPARa_TRANS: Attagene TRANS-FACTORIAL HepG2 Assay for human Peroxisome Proliferator-activated Receptor alpha (PPARa) (AID 2283001; active means hit-call score of the fitted dose curve at least 0.9, where 1 is the maximum). The procedure, abridged: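 Reporter transcripts quantified by RT-PCR plus capillary electrophoresis after 24 h treatment, fitted upward relative to DMSO. Cells: human HepG2 transiently carrying multiple GAL4-UAS reporter units driven by NR-Gal4 chimeras.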

Read-out in assay [16]: Intercellular Adhesion Molecule 1 (ICAM1), ICAM1 (gene 3383)
Kind of assay: BSK_3C_ICAM1: BioMAP Diversity Plus: 3C Assay for Intercellular Adhesion Molecule 1 (ICAM1) Biomarker Activity (AID 2283003). As to conditions: primary human endothelial cells (HUVEC); actives raise or lower the signal. The procedure, abridged:
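Chemicals are dosed onto primary human umbilical vein endothelium (3C system). After 24 h, ICAM-1 is measured by ELISA, and responses are fitted bidirectionally relative to DMSO.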

Assay [17] is described as follows: BSK_3C_Proliferation: Cell Proliferation Assessment in the BioMAP Diversity Plus: 3C Assay (AID 2283006).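 Further: potency may reflect either rise or fall in cell number versus DMSO.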 As to conditions: primary human endothelial cells (HUVEC). The procedure, abridged: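 Cells (human umbilical vein endothelial, sub-confluent) receive test chemical; after 48 h they are fixed in 10% trichloroacetic acid, stained with 0.1% SRB and read at 560 nm. Activity is referenced to DMSO, fitting increases and decreases.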

The target of assay [18] is human Retinoic Acid Receptor beta (RARb), RARB (gene 5915) (UniProt P10826). Kind of assay: ATG_RARb_TRANS: Attagene TRANS-FACTORIAL HepG2 Assay for human Retinoic Acid Receptor beta (AID 2283004; active means hit-call score of the fitted dose curve at least 0.9, where 1 is the maximum). Summed up:
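Transient transfection of HepG2 with multiple reporter units → chemical dosing, 24 h → total RNA isolation → RT with oligo(dT) → reporter-specific PCR, 6-FAM primer extension, HpaI digest → capillary electrophoresis. Positive direction vs DMSO control.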

For assay [19], the target named is Retinoic acid receptor alpha (Homo sapiens) (UniProt P10276). Briefly: ATG_RARa_TRANS: Attagene TRANS-FACTORIAL HepG2 Assay for human Retinoic Acid Receptor alpha (RARa) (AID 2283005; active means hit-call score of the fitted dose curve at least 0.9, where 1 is the maximum). Summed up: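 Reporter transcripts, measured by RT-PCR with fluorescent labeling and capillary electrophoresis after 24 h dosing, reflect activity of an exogenous human RARa–GAL4 fusion in transiently transfected HepG2. Fitted for increase relative to DMSO.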

“And” between values parts separate entries of the source, which are not always exact repeats. Identical values can stand only once. Records with an inconclusive call do not appear. The source made the active and inactive calls. How the source made its calls, unless noted: active means hit-call score of the fitted dose curve at least 0.9, where 1 is the maximum; inactive means score below 0.9.

Nuclear receptor subfamily 1 group I member 2 (Homo sapiens), sequence (O75469 whole entry, looked up, the tested form may be a part): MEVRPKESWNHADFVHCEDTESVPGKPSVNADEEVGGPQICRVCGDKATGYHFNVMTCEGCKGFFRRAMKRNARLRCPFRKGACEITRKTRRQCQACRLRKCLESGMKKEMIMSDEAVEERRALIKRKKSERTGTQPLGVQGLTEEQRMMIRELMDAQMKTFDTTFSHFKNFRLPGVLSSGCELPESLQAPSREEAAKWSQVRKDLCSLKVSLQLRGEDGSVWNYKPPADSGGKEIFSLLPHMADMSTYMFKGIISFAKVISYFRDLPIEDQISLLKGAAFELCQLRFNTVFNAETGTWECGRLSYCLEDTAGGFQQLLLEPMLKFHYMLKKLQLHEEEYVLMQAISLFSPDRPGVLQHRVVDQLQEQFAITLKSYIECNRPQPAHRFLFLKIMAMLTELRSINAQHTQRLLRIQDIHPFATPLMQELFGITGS
Myc proto-oncogene protein (Homo sapiens), sequence (P01106 whole entry, looked up): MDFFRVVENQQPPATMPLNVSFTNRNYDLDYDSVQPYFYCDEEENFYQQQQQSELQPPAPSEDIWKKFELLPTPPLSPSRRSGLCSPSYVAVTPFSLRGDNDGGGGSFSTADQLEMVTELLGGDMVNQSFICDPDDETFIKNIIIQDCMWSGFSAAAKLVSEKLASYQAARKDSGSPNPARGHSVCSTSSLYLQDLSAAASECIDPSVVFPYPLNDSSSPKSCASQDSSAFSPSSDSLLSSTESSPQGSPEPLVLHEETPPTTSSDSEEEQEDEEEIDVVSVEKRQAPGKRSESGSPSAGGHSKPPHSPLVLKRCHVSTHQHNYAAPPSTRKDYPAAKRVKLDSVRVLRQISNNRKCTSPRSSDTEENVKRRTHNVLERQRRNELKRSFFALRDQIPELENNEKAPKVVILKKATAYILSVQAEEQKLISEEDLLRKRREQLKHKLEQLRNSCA
human Peroxisome Proliferator-activated Receptor alpha (PPARa), PPARA (gene 5465), sequence (Q07869 whole entry, looked up, the tested form may be a part): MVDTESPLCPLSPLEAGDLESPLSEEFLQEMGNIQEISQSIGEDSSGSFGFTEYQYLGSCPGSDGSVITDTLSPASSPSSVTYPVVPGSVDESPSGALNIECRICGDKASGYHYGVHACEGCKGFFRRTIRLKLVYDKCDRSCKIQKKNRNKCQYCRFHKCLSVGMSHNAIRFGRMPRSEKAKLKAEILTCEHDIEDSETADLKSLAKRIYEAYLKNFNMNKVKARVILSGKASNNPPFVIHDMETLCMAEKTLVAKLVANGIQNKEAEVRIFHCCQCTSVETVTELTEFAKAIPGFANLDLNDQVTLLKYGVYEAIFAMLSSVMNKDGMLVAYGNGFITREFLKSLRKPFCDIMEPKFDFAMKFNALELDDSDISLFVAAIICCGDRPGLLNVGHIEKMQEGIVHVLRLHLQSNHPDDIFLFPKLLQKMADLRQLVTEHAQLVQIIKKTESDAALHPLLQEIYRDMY
Peroxisome proliferator-activated receptor gamma (Homo sapiens), sequence (P37231 whole entry, looked up, the tested form may be a part): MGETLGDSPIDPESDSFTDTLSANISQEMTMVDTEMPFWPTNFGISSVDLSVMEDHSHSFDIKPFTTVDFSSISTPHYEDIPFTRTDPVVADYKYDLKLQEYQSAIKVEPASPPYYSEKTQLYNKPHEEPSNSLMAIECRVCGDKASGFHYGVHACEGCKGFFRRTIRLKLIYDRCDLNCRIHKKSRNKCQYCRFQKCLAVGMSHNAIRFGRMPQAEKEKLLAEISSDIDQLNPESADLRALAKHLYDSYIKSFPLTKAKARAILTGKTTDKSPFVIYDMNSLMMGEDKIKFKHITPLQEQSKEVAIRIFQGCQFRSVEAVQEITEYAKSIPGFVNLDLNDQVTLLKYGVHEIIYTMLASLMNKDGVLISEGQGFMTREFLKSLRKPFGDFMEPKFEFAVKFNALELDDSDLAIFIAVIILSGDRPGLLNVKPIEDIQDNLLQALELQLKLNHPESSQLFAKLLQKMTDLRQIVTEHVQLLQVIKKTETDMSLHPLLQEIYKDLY
human Peroxisome Proliferator-activated Receptor delta (PPARd), PPARD (gene 5467), sequence (Q03181 whole entry, looked up): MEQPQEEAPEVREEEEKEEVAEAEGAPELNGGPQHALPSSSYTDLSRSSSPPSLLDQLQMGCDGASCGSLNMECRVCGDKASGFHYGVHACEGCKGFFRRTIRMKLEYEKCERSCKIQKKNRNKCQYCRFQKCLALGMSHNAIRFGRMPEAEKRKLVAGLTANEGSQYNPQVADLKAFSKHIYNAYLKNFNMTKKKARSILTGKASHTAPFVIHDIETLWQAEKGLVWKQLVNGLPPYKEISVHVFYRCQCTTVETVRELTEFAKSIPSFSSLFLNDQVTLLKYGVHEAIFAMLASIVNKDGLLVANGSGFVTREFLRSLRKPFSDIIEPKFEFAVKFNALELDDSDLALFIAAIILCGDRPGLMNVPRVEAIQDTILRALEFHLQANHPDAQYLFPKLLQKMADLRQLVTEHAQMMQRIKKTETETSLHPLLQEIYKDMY
Nuclear respiratory factor 1 (Homo sapiens), sequence (Q16656 whole entry, looked up): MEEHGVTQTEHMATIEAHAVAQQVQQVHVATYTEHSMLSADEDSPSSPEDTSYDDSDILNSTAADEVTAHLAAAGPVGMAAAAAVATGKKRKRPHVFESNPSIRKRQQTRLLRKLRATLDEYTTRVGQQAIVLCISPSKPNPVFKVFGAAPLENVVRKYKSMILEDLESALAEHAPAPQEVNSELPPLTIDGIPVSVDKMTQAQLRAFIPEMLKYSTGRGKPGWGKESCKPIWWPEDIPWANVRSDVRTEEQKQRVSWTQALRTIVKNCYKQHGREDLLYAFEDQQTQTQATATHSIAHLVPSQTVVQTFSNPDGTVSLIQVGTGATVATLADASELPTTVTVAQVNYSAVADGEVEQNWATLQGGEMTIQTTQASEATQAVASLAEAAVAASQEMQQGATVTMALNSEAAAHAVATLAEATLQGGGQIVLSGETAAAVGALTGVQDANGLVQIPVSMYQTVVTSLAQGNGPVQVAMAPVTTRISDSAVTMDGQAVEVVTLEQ
Retinoic acid receptor alpha (Homo sapiens), sequence (P10276 whole entry, looked up, the tested form may be a part): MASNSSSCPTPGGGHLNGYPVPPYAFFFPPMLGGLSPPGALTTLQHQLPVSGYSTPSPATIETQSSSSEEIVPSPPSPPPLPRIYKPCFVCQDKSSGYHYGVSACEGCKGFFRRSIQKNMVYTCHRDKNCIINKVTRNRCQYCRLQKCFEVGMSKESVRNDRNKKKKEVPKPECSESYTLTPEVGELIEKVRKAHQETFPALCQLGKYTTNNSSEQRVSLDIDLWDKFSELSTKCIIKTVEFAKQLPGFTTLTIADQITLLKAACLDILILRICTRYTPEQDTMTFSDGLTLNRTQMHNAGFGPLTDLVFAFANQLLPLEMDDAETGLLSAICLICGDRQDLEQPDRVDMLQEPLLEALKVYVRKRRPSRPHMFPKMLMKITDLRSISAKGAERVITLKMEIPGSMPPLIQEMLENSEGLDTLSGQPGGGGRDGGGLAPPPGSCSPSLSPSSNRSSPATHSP
human Retinoic Acid Receptor gamma (RARg), RARG (gene 5916), sequence (P13631 whole entry, looked up, the tested form may be a part): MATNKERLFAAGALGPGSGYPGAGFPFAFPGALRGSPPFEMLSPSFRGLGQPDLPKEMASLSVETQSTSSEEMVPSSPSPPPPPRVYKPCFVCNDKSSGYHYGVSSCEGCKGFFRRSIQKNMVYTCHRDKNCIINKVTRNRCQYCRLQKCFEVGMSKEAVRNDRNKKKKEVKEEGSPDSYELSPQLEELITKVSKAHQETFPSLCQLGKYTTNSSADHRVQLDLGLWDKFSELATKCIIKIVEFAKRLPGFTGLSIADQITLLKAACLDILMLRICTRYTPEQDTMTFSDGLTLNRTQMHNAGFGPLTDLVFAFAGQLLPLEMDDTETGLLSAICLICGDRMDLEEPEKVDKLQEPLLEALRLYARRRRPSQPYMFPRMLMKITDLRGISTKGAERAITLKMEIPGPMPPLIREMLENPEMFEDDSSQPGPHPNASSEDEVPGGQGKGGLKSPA
human Retinoic Acid Receptor beta (RARb), RARB (gene 5915), sequence (P10826 whole entry, looked up): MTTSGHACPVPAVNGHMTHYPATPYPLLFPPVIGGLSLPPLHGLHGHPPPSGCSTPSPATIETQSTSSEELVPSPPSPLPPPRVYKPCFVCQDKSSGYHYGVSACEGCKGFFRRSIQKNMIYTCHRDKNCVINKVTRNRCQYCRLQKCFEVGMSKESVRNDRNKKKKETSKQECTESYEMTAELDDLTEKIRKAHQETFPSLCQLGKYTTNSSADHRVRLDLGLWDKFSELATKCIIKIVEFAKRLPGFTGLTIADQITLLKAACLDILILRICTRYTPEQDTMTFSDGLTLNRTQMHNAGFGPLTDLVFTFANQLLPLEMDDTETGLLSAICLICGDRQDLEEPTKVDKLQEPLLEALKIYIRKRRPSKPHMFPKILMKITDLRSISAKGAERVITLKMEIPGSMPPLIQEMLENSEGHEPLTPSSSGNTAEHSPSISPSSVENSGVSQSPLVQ

Regarding `CCCCCCCCCc1ccc(OCCO)cc1`, the call in [1], in assay [2], in assay [3], in assay [4], in [6] and in assay [7] was inactive. In addition, the molecule was classed as inactive in assay [8] and in assay [10]. The AC50 (in general, the concentration at which the activity in the assay is half-maximal) is 5.92 µM (active) in [5] and 0.732 µM (active) in assay [9].

On to `Cc1cc(C)c(O)c(C(C)(C)C)c1`, for which the result in assay [1], in assay [2], in [3], in [4], in assay [6] and in assay [15] was inactive. The result in assay [7] and in [8] was inactive. The AC50 was 52.2 µM (active) in assay [5]; 26.9 µM (active) in assay [11]; 29.2 µM (active) in [12]; 31.6 µM (active) in [13]; 30.4 µM (active) in assay [14]; 30.4 µM (active) in assay [16]. Further, the AC50 was 20 µM (active) in [17] and 16.2 µM (active) in assay [9].

In the case of `COC(=O)c1ccc(C=O)cc1`, the molecule was classed as inactive in assay [1], in assay [2], in assay [3], in assay [4], in assay [5] and in assay [6]. The call in [15] and in assay [8] was inactive.

Turning to `O=C1C=CC(=O)N1c1ccccc1`, the molecule was called inactive in assay [1], in assay [2], in assay [3], in assay [4], in [6] and in assay [15]. For the same molecule, the molecule was called inactive in assay [7], in assay [18], in assay [19] and in assay [8]. Besides, the concentration at half-maximal activity (AC50) in [5] was 53.8 µM (active).

On to `C=CC(=O)OCC(F)(F)C(F)(F)C(F)(F)C(F)(F)C(F)(F)C(F)(F)C(F)(F)C(F)F`, for which the molecule was classed as inactive in assay [1], in [2], in assay [3], in assay [6], in [11] and in assay [12]. The result in assay [13], in assay [14], in assay [15], in [7], in [16] and in assay [9] was inactive. For the same molecule, the AC50 in assay [4] is 80.2 µM (active); in assay [5], 58.2 µM (active); in [17], 20.8 µM (active) and 24.1 µM (active); in [8] it was 37.6 µM (active).

Consider `Oc1ccc(C2(c3ccc(O)c(C4CCCCC4)c3)CCCCC2)cc1C1CCCCC1`, for which the molecule was called inactive in assay [1], in [3], in assay [4], in assay [6], in assay [15] and in assay [19]. For the same molecule, the call in assay [10] was inactive. Also, the AC50 in assay [2] is 8.18 µM (active); in assay [5] it was 6.2 µM (active); in [8], 2.92 µM (active); in assay [9] it was 0.977 µM (active).
